The sample as a whole holds a higher share of hits than the screen did.
Pf Dd2 inh – Plasmodium falciparum Dd2 growth inhibition | 120,000 tested, 4.3% active | AID 1347417 | P. falciparum Dd2 growth, SYBR Green, 72 h | Potency, µM (highest dose often 28.9 µM), usual class: inhibitors; active = well fitted inhibition curve with a large enough effect; also: nearly all actives have a fitted effect of over 65% in size
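Readout: SYBR Green fluorescence, 485 nm excitation, 535 nm emission, after ~16 h lysis at 37C. Before that, Dd2-infected red cells (2.5% hematocrit) grew 72 h with compound, 29 uM top final concentration.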
A number is an active result; – = inactive.

SMILES | Pf Dd2 inh
FC(F)(F)c1cccc(CN2CCOC[C@H](Oc3cnccn3)C2)c1 | –
CCCc1noc(-c2cn(C3CCN(C(=O)c4cccc(N(C)C)c4)CC3)nn2)n1 | 3.55µM
CC(C)N1C(=O)C2(CCCC2)C1C(=O)N1CCN(Cc2ccccc2)CC1 (stereo not given) | –
Cc1ccc(C(=O)N2CCC3(CC2)NC(=O)N(c2ccc(F)cc2)N3)s1 | –
COc1cc2nc(NCc3ccc(C)cc3)n3nc(-c4ccccc4)nc3c2cc1OC | 0.1µM
CCC(=O)C1=C(c2ccc(Cl)cc2)N(C(=O)CC)n2c(C)nnc2S1 | 2.8µM
CCOc1ccc(C(=O)N2CCC(c3nnc(Cn4cccn4)n3C)CC2)o1 | –
Cc1ccc(-c2nc3c(c(SCc4ccc(Br)cc4)n2)Cc2c(CO)cnc(C)c2O3)cc1 | –
CCc1nc2ccc(C(=O)NCc3ccc(N(C)C)cc3)cc2nc1CC | 3.5µM
COc1ccccc1-c1nnc2n1C(C(=O)NC(C)C)CC2 (stereo not given) | –
CCOc1ccc(NC(=O)c2c(NC(=O)c3ccncc3)sc3c2CCC(C(C)(C)C)C3)cc1 (stereo not given) | –
COC1CCC12CCN(C(=O)c1ccoc1)CC2 (stereo not given) | –
CC(C)(C)OC(=O)N1CCC(c2c(C(=O)NCCN3CCC(Cc4ccccc4)CC3)cnn2-c2ccccc2)CC1 | 2.8µM
OC1CC(c2cc(NCCc3nc(Cc4ccccc4)no3)ncn2)C1 (stereo not given) | –
Cc1ccc(C2Cn3nnc(C(=O)N4CCC(C(=O)NCC5CCCO5)CC4)c3CO2)cc1 (stereo not given) | –
Cc1nc(-c2cn(C3CCCN(C(=O)c4ccccc4F)C3)nn2)no1 (stereo not given) | –
Cc1ccc(Cn2c(=O)n(Cc3ccc(C(=O)NC4CCN(Cc5ccccc5)CC4)cc3)c(=O)c3ccccc32)cc1 | –
Cc1ccc(Nc2c(-c3ccccc3O)nc3cc(C)ccn23)cc1 | 5.62µM
O=C(C1CCC1)N1CCC(C(=O)N2CC(Oc3ccccc3)C2)CC1 | –
COCc1cccc(C(=O)N2CC[C@@]3(O)CCN(S(C)(=O)=O)C[C@H]3C2)n1 | –
COc1cccc(-c2cc(-c3nc(C4CC(=O)N(C5CCCCC5)C4)no3)[nH]n2)c1 (stereo not given) | 5µM
c1ccc(-c2ccc(CN3CCOC[C@H](Oc4cnccn4)C3)cc2)cc1 | 5.6µM
CC(C)N1C[C@H](O)C[C@H]1c1nnc2n1CCN(C(=O)C1CCOCC1)CC2 | –
COc1ccc(NC(=O)CSc2nncn3c2cc2oc(C)cc23)cc1OC | –
CN(C)CC1(O)CCCN(Cc2c(Cl)cncc2Cl)C1 (stereo not given) | –
SMILES | Pf Dd2 inh
CN1CCC(N2CC3(CCC2=O)CCN(C(=O)Cn2ccnc2)CC3)C1 (stereo not given) | –
Cc1ccc(C(=O)N(C)Cc2cccn2C)cc1 | –
COc1ccc(C(=O)N2CCCC(n3cc(-c4nc(C(C)C)no4)nn3)C2)cc1 (stereo not given) | 13µM
COC[C@H]1CCCN1Cc1nc(C2(O)CCN(CCC(C)C)CC2)cs1 | –
Cc1ccc(C(=O)N2CCN(c3cc(-c4cccs4)[nH]n3)CC2)cc1 | –
Cc1cccc(-c2ccccc2CN)c1 | 10µM
FC(F)(F)CN1C2CCC1CN(c1nccc(C(F)(F)F)n1)C2 | –
Cc1cc(Br)ccc1NC(=O)C[C@H]1NC(=O)c2ccccc2NC1=O | –
NC(=O)COc1ccc(C(=O)N[C@@H]2CNCCC[C@H]2O)cc1 | –
CC(C)CNc1ccc2c(n1)C(C)(C(=O)Nc1ccncc1)CN(Cc1ccccc1)C2 (stereo not given) | 2.24µM
CN(C)CCNC(=O)c1cc2n(n1)CCCN(C(=O)[C@@H]1CCCN1)C2 | –
N#Cc1cccc(C(=O)N2CCOCCNC(=O)[C@@H]3CCC[C@@H]32)c1 | –
Cc1ccc(/C=C/c2onc(C)c2S(=O)(=O)N2CCC(C(=O)Nc3ccc(OC(F)(F)F)cc3)CC2)cc1 | –
CC(C(=O)N1CCc2onc(-c3ccc(C(F)(F)F)cc3)c2C1)N1CCCC1=O (stereo not given) | –
Fc1ccc(-c2cc(-c3ccccc3)c3c(n2)-c2ccccc2OC3)cc1 | –
Cc1ccc(-c2nc3c(c(SCC(=O)N4CCCCC4)n2)Cc2cc(C)ccc2O3)cc1 | –
Cc1cc(F)cc(CN2CCc3nc(C(=O)Nc4ccccc4)oc3CC2)c1 | –
O=C(NCCc1nc2ccccc2s1)[C@H]1CNC[C@@H](C(=O)N2CCOCC2)C1 | –
CCC1c2nccn2CCCN1C(=O)CCn1cccn1 (stereo not given) | –
O=C(Nc1cccc(-c2ccc(N3CCOCC3)nn2)c1)Nc1ccccc1C(F)(F)F | –
O=C(c1ccc(Cl)cc1)N1CC2(CCN(Cc3c[nH]c4ccccc34)CC2)Cc2ccccc21 | 2.51µM
Cc1noc(C)c1[S+](=O)([O-])N1CCc2nc(C(C)C)nc(-c3ccc(Cl)cc3)c2C1 | –
CCCN(CCC)CCCNC(=O)C1CCCN(S(=O)(=O)c2cccc3nsnc23)C1 (stereo not given) | –
CC1CCC2(CC1)NC(=O)N(CC(=O)Nc1cccc(C(F)(F)F)c1)C2=O (stereo not given) | –
Cc1ccc(Cn2c(C3CCN(C(=O)c4ccc(F)c(Cl)c4)CC3)n[nH]c2=O)cc1 | –
SMILES | Pf Dd2 inh
CCCNC(=O)NCC(=O)N1CCCCCNC(=O)CC1c1ccccc1 (stereo not given) | –
O=C(c1ccc(F)cc1)N1CCCC(Cc2nc(C3CCOCC3)no2)C1 (stereo not given) | –
Cc1cccnc1CNC(=O)[C@H]1C[C@@H](C(=O)O)N(C)[C@H]1c1cccc(Cl)c1 | –
CSc1cccc(NC(=O)Cn2ccn3nc4c(c3c2=O)CCCCC4)c1 | –
CC(C)(C)NC(=O)N1C[C@@H](Oc2cccnc2)C[C@H]1C(=O)N1CCOCC1 | –
CCCCCn1c(-c2cccc(C)c2)nc2ccccc21 | –
CCCn1cc(-c2ccncc2)cc1C(=O)NCc1ccc(OC)cc1 | –
CC(=O)NC[C@H]1O[C@@H](Cc2nc(-c3ccc(OC(F)(F)F)cc3)no2)[C@H](O)[C@@H]1O | –
CC1(CCCCN2CCOCC2)COc2ccc(C(=O)NCc3ccco3)cc2N1 (stereo not given) | –
COc1ccccc1-c1cc2nc(C)c(CCC(=O)Nc3cc(C)ccc3C)c(C)n2n1 | –
O=C(NCCc1ccc(Cl)cc1)c1ccc(Cn2c(=O)[nH]c3ccccc3c2=O)cc1 | –
COc1ccc(-c2nc(N3CCOCC3)cc3c2CN(Cc2ccccc2)C3=O)cn1 | –
Cc1cc(Cl)ccc1NC(=O)N1CCC(n2cnnc2C2CC2)C1 (stereo not given) | –
Cc1ccc(C(C)C)c(OCC(=O)NCC2(N(C)C)CCCCC2)c1 | 2.8µM
Cc1ccc(-c2nnc(Nc3ccc(OC(F)(F)Cl)cc3)c3ccccc23)cc1S(=O)(=O)NC(C)(C)CO | 13µM
CCOc1ccc(-c2cn3c(n2)sc2cc(C(=O)N4CCCC(C)C4)ccc23)cc1 (stereo not given) | 7.1µM
O=C(c1cnccn1)N1CCc2c(n(Cc3ccccc3)n(-c3ccccc3)c2=O)C1 | –
COc1cccc(CN2CCN3C(=O)N(Cc4ccccn4)C[C@H]3C2)c1 | –

Source: PubChem (National Center for Advancing Translational Sciences (NCATS))
